Our source for the viability index values is the supplement of paper PMC4723716.

The assay concerns Plasmodium falciparum NF54 gametocytes. The experiment in a line: viability index relative to DMSO control (fraction); higher = less gametocyte killing. To be noted: 12.5 µM, incubation time: 72 h. In a few lines:
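Each stage (I–V) of P. falciparum NF54 gametocytes was incubated with compound at 12.5 µM in 384-well plates, in 40 µl of serum-containing medium at 0.50% gametocytemia and 1.25% hematocrit, for 72 hr at 37°C under low oxygen. After 5 µl of 5 µM MitoTracker Red CMXRos was added for 20 min, 5 µl from each well was moved into 40 µl of 500 nM dye in serum-free medium and imaged across three fields after 30 min. The viability index is the gametocyte particle count divided by the plate mean of the solvent-only wells.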

[1] abbreviates: gametocyte stage: Stage I viability index.
Where [2] appears, read: gametocyte stage: Stage II viability index.
The mark [3] stands for this setting: gametocyte stage: Stage III viability index.
Where [4] appears, read: gametocyte stage: Stage IV viability index.
The mark [5] stands for this setting: gametocyte stage: Stage V viability index.

Take `COc1ccc(C(=O)NC(c2ccc(Cl)cc2Cl)c2cc(Cl)c3cccnc3c2O)cc1` (stereo not given): the viability index reads like this: under setting [1], 0.0262; under setting [2], 0.0341; under setting [3], 0.0814; under setting [4], 0.136; under setting [5], 0.0779.

As for `COc1ccc(C(O)(CCC(C)C)C(CN2CCOCC2)c2ccc(Cl)cc2)cc1` (stereo not given), the viability index runs as follows: under setting [1], 1.2; under setting [2], 0.843; under setting [3], 1.12; under setting [4], 1; under setting [5], 0.922.

Consider `CCOc1ccc(CN2CCN(CC(O)COc3ccc(OCC(O)CN4CCN(Cc5ccc(OCC)cc5)CC4)cc3)CC2)cc1` (stereo not given), for which the viability index was found to be 0.076 under setting [1]; 0.114 under setting [2]; 0.133 under setting [3]; 0.104 under setting [4]; 0.0519 under setting [5].

In the case of `Cc1cc(NC(=O)c2cccc(C(F)(F)F)c2)n(-c2nc(-c3ccc4c(c3)OCO4)cs2)n1`, the viability index reads like this: under setting [1], 1.26; under setting [2], 0.943; under setting [3], 1.1; under setting [4], 0.951; under setting [5], 0.956.

As for `COc1cccc(C=Cc2nc(=O)c3ccccc3o2)c1OC`, the viability index worked out at 0.751 under setting [1]; 0.717 under setting [2]; 0.809 under setting [3]; 0.948 under setting [4]; 0.967 under setting [5].

As for `Cc1cc(Nc2ccc(OCc3ccccc3)cc2)nc2cc(O)ccc12`, the viability index runs as follows: under setting [1], 0.332; under setting [2], 0.199; under setting [3], 0.468; under setting [4], 0.487; under setting [5], 0.481.

As to `COc1ccc(-c2nc(NC(=O)CS(=O)(=O)c3ccc(F)cc3)sc2C)cc1`, the viability index came to 0.307 under setting [1]; 0.564 under setting [2]; 1.11 under setting [3]; 0.888 under setting [4]; 0.978 under setting [5].

`Cc1cccc(N2C(=O)C3C(C2=O)C2(c4ccccc4)C(=O)C3(c3ccccc3)C(c3ccc4c(c3)OCO4)=C2c2ccc3c(c2)OCO3)c1` (stereo not given) displayed a viability index under setting [1] of 1.16; a viability index under setting [2] of 0.896; a viability index under setting [3] of 1.08; a viability index under setting [4] of 0.886; a viability index under setting [5] of 1.03.

Take `CCOc1ccc(-c2nonc2NC(=O)c2cccc(C)c2)cc1OCC`: the viability index stood at 0.0619 under setting [1]; 0.0773 under setting [2]; 0.0679 under setting [3]; 0.222 under setting [4]; 0.626 under setting [5].

Regarding `COc1ccc(Br)cc1C1Nc2ccc3ccccc3c2C2=C1C(=O)CC(c1ccccc1)C2` (stereo not given), the viability index is, setting by setting: under setting [1], 0.44; under setting [2], 0.729; under setting [3], 0.873; under setting [4], 0.939; under setting [5], 1.05.

Consider `CCOc1ccc(-c2nc(NC(=O)c3cccc(S(C)(=O)=O)c3)sc2C)cc1`, for which the viability index reads like this: under setting [1], 0.956; under setting [2], 0.686; under setting [3], 1.1; under setting [4], 0.857; under setting [5], 0.857.

Take `Cc1c(C)n(CC(O)CNC2CCCCC2C)c2ccccc12` (stereo not given): the viability index runs as follows: under setting [1], 0.0939; under setting [2], 0.217; under setting [3], 0.644; under setting [4], 0.766; under setting [5], 0.923.

The compound `CN1CCN(c2nc(Nc3ccc(O)cc3)nc3ccccc23)CC1` returned a viability index under setting [1] of 0.0262; a viability index under setting [2] of 0.247; a viability index under setting [3] of 0.796; a viability index under setting [4] of 0.927; a viability index under setting [5] of 0.74.

Turning to `Cc1ccc2cc3c(N)c4c(C)ccc(C)c4nc3nc2c1`, the viability index reads like this: under setting [1], 0.0542; under setting [2], 0.005; under setting [3], 0.0231; under setting [4], 0.00316; under setting [5], 0.026.

For `COc1ccccc1N1CCN(C(CNS(=O)(=O)c2ccc(Cl)cc2)c2cccnc2)CC1` (stereo not given), the viability index was determined as 0.188 under setting [1]; 0.564 under setting [2]; 1.04 under setting [3]; 0.815 under setting [4]; 0.912 under setting [5].

For the compound `Cc1cc(NC(=O)c2ccc(-c3ccccc3)cc2)no1`, the viability index came to 0.759 under setting [1]; 0.877 under setting [2]; 0.901 under setting [3]; 0.836 under setting [4]; 0.681 under setting [5].

On to `COc1ccc2c(c1)C1(Nc3ccccc3-c3nc4ccccc4n31)C(=O)N2` (stereo not given), for which the viability index is, setting by setting: under setting [1], 0.0265; under setting [2], 0.00483; under setting [3], 0.017; under setting [4], 0.0608; under setting [5], 0.033.

Take `COc1ccc(-c2nonc2NC(=O)c2cccc(Cl)c2)cc1OC`: the viability index reads like this: under setting [1], 0.27; under setting [2], 0.207; under setting [3], 0.505; under setting [4], 0.684; under setting [5], 0.187.

For `COc1ccc(C2Sc3ccccc3N=C3C2=C(O)c2ccccc23)cc1` (stereo not given), the viability index stood at 0.64 under setting [1]; 0.882 under setting [2]; 0.967 under setting [3]; 1.08 under setting [4]; 0.956 under setting [5].

Turning to `CCCCNc1nc(NC(C)(C)C)nc(NC(C)(C)C)n1`, the viability index reads like this: under setting [1], 0.0157; under setting [2], 0.0425; under setting [3], 0.223; under setting [4], 0.117; under setting [5], 0.0649.

Regarding `O=C(Nc1cccc(C(F)(F)F)c1)c1cc(Cl)ccc1O`, the viability index by setting is: under setting [1], 0.00552; under setting [2], 0.00676; under setting [3], 0.0184; under setting [4], 0.0669; under setting [5], 0.11.

Consider `OCCNc1nc(Nc2ccc(Cl)c(Cl)c2)nc2ccccc12`, for which the viability index stood at 0.0254 under setting [1]; 0.246 under setting [2]; 0.665 under setting [3]; 0.484 under setting [4]; 0.442 under setting [5].

On to `C=C(C)CCC(C)N1CCC(N2CCC(C(=O)NCCc3ccccc3)CC2)CC1` (stereo not given), for which the viability index by setting is: under setting [1], 0.538; under setting [2], 0.665; under setting [3], 0.948; under setting [4], 0.845; under setting [5], 0.758.

Take `O=C(Nc1ccc(Br)cc1)Nc1cccc(Cl)c1`: the viability index was 0.341 under setting [1]; 0.542 under setting [2]; 0.816 under setting [3]; 0.936 under setting [4]; 0.451 under setting [5].

The compound `OC(CNCc1ccccc1)Cn1c2ccccc2c2ccccc21` (stereo not given) displayed a viability index under setting [1] of 0.0629; a viability index under setting [2] of 0.0658; a viability index under setting [3] of 0.172; a viability index under setting [4] of 0.342; a viability index under setting [5] of 0.26.

In turn, `Cc1ccnc(NC(c2cccc(OCc3ccccc3)c2)c2ccc3cccnc3c2O)c1` (stereo not given) gave a viability index under setting [1] of 0.0271; a viability index under setting [2] of 0.015; a viability index under setting [3] of 0.0204; a viability index under setting [4] of 0.00316; a viability index under setting [5] of 0.

Regarding `CCC(=O)Nc1nnc(Cc2ccc(OC)c(OC)c2)s1`, the viability index by setting is: under setting [1], 1.02; under setting [2], 0.965; under setting [3], 0.901; under setting [4], 1.08; under setting [5], 1.38.

On to `O=C(NCCCN1CCC(N2CCCCC2)CC1)C1=Cc2cc(Br)ccc2OC1`, for which the viability index reads like this: under setting [1], 0.0935; under setting [2], 0.427; under setting [3], 0.742; under setting [4], 0.699; under setting [5], 0.312.

Consider `COCCNC(=O)c1ccc(OC2CCN(Cc3ccc(F)c(F)c3)CC2)c(Cl)c1`, for which the viability index runs as follows: under setting [1], 0.672; under setting [2], 0.812; under setting [3], 1.07; under setting [4], 0.979; under setting [5], 0.901.

Regarding `O=C(NCc1ccco1)C1CCN(S(=O)(=O)c2ccc(Cl)cc2)CC1`, the viability index by setting is: under setting [1], 0.568; under setting [2], 0.802; under setting [3], 1.03; under setting [4], 0.942; under setting [5], 1.23.
